PubChem BioAssay (EPA / NIEHS)
“And” between values parts separate entries of the source, which are not always exact repeats. Identical values can stand only once. Results filed as inconclusive are left out. Some compounds were tested as several samples or in several runs, with calls that do not always agree. The source made the active and inactive calls. How the source made its calls, unless noted: active means hit-call score of the fitted dose curve at least 0.9, where 1 is the maximum; inconclusive means response in the unintended direction; inactive means score below 0.9.

What was measured:
[1] = BSK_4H_Eotaxin3: BioMAP Diversity Plus: 4H Assay for Eotaxin 3 Biomarker Activity (AID 2283000; active means hit-call score of the fitted dose curve at least 0.9, where 1 is the maximum; inactive means score below 0.9); conditions: primary human endothelial cells (HUVEC); actives raise or lower the signal
Method in brief: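 HUVEC, 24 h post-dose, ELISA for Eotaxin-3/CCL26. Gain or loss of signal fitted bidirectionally vs DMSO baseline.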

[2] = biological target: human Peroxisome Proliferator-activated Receptor alpha (PPARa), PPARA (gene 5465) (UniProt Q07869); assay: ATG_PPARa_TRANS: Attagene TRANS-FACTORIAL HepG2 Assay for human Peroxisome Proliferator-activated Receptor alpha (PPARa) (AID 2283001);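 on AC50: potency for gain of reporter signal over DMSO so agonist or activator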
Method in brief: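 HepG2 cells transiently transfected with multiplexed GAL4-UAS reporters driven by exogenous chimeric NR-Gal4 proteins; reporter mRNA measured after 24 h dosing. Read-out by RT-PCR, 6-FAM labelling, HpaI digestion and capillary electrophoresis; gain of signal versus DMSO.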

[3] = biological target: human Peroxisome Proliferator-activated Receptor delta (PPARd), PPARD (gene 5467) (UniProt Q03181); assay: ATG_PPARd_TRANS: Attagene TRANS-FACTORIAL HepG2 Assay for human Peroxisome Proliferator-activated Receptor delta (PPARd) (AID 2283002)
Method in brief: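 Read-out: reporter mRNA induction, quantified by fluorescent RT-PCR products resolved by capillary electrophoresis. Human HepG2 liver cells carried transiently transfected Gal4-UAS reporter constructs with chimeric NR-Gal4 fusions. Cells were dosed for 24 h; DMSO served as baseline.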

[4] = read-out: Intercellular Adhesion Molecule 1 (ICAM1), ICAM1 (gene 3383); assay: BSK_3C_ICAM1: BioMAP Diversity Plus: 3C Assay for Intercellular Adhesion Molecule 1 (ICAM1) Biomarker Activity (AID 2283003; active means hit-call score of the fitted dose curve at least 0.9, where 1 is the maximum; inactive means score below 0.9); conditions: primary human endothelial cells (HUVEC); actives raise or lower the signal
Method in brief: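 HUVEC primary cells stimulated under 3C conditions; ICAM1 measured by ELISA 24 h after compound dosing. Curves fitted bidirectionally against the DMSO baseline. Overt cytotoxicity checked by SRB staining of parallel cultures.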

[5] = BSK_3C_Proliferation: Cell Proliferation Assessment in the BioMAP Diversity Plus: 3C Assay (AID 2283006; active means hit-call score of the fitted dose curve at least 0.9, where 1 is the maximum; inactive means score below 0.9;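 on AC50: potency may reflect either rise or fall in cell number versus DMSO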); conditions: primary human endothelial cells (HUVEC)
Method in brief: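 Subconfluent HUVEC (3C system) cultured with chemical; relative cell number read at 48 h by sulforhodamine B total-protein staining (0.1% SRB after 10% TCA fixation, 560 nm). Bidirectional fit relative to DMSO.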

[6] = biological target: Peroxisome proliferator-activated receptor gamma (Homo sapiens) (UniProt P37231); assay: ATG_PPARg_TRANS: Attagene TRANS-FACTORIAL HepG2 Assay for human Peroxisome Proliferator-activated Receptor-gamma (PPARg) (AID 2283007)
Method in brief: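 Liver-derived HepG2 cells expressing an exogenous NR-Gal4 chimera alongside GAL4-UAS reporter genes; 24 h exposure. Fluorescence of reporter RT-PCR products, separated by capillary electrophoresis, gives mRNA induction relative to DMSO.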

[7] = biological target: human RAR-related Orphan Receptor beta (RORb), RORB (gene 6096) (UniProt Q92753); assay: ATG_RORb_TRANS: Attagene TRANS-FACTORIAL HepG2 Assay for human RAR-related Orphan Receptor beta (RORb) (AID 2283010)
Method in brief: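 HepG2 cells transiently transfected with GAL4-UAS reporter units expressing chimeric NR-Gal4 protein; reporter mRNA measured 24 h after dosing by RT-PCR, 6-FAM labelling and capillary electrophoresis. Gain-of-signal fitted relative to DMSO baseline.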

[8] = biological target: human Retinoic Acid Receptor beta (RARb), RARB (gene 5915) (UniProt P10826); assay: ATG_RARb_TRANS: Attagene TRANS-FACTORIAL HepG2 Assay for human Retinoic Acid Receptor beta (AID 2283004)
Method in brief: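 HepG2 cells transiently transfected with multiplexed GAL4-UAS reporter units expressing chimeric NR–Gal4 fusions; 24 h compound exposure. Reporter mRNA quantified by RT-PCR, 6-FAM labelling, HpaI digestion and capillary electrophoresis; gain-of-signal fitted against DMSO baseline.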

[9] = biological target: Retinoic acid receptor alpha (Homo sapiens) (UniProt P10276); assay: ATG_RARa_TRANS: Attagene TRANS-FACTORIAL HepG2 Assay for human Retinoic Acid Receptor alpha (RARa) (AID 2283005);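 on AC50: potency for increased reporter signal meaning RARa activation over DMSO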
Method in brief: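 HepG2 transiently transfected with multiplex GAL4-UAS reporter units including a human RARa–GAL4 chimera; 24 h compound exposure. Reporter mRNA quantified by RT-PCR, 6-FAM labeling and capillary electrophoresis; gain of signal versus DMSO.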

[10] = biological target: Nuclear receptor subfamily 1 group I member 2 (Homo sapiens) (UniProt O75469); assay: ATG_PXR_TRANS: Attagene TRANS-FACTORIAL HepG2 Assay for human Pregnane X Receptor (PXR) (AID 2283008)
Method in brief: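 Fluorescence intensity of FAM-labelled, HpaI-digested reporter amplicons, separated by capillary electrophoresis, quantifies induction. HepG2 cells with PXR-Gal4 trans-reporter system were exposed 24 h; DMSO defines baseline.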

Measured: AC50

Chain of human RAR-related Orphan Receptor beta (RORb), RORB (gene 6096) (Q92753 whole entry, looked up, the tested form may be a part): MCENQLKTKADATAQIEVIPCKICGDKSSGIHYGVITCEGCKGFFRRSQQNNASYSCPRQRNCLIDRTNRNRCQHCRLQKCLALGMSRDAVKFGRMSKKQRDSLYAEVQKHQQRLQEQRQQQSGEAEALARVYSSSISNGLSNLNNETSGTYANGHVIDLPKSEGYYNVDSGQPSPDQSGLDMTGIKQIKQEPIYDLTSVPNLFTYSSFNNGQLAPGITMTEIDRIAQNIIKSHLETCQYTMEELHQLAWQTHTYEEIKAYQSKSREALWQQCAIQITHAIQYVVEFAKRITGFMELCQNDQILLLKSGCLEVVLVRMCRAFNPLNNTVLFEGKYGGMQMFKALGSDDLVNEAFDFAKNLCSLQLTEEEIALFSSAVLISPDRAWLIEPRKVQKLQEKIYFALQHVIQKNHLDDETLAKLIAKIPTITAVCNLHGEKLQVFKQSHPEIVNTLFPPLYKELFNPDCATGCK
Chain of Nuclear receptor subfamily 1 group I member 2 (Homo sapiens) (O75469 whole entry, looked up, the tested form may be a part): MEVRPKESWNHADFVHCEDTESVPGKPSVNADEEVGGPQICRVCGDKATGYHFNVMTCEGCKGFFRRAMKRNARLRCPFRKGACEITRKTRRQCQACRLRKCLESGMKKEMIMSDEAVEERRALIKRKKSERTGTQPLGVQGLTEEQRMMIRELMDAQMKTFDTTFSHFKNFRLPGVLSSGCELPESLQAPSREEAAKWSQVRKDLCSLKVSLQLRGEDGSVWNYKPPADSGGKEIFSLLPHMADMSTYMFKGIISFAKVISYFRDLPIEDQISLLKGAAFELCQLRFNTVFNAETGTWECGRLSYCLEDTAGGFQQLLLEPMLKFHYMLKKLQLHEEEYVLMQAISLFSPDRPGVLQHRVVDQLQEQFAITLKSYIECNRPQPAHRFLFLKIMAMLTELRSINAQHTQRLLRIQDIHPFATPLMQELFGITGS
Chain of Retinoic acid receptor alpha (Homo sapiens) (P10276 whole entry, looked up, the tested form may be a part): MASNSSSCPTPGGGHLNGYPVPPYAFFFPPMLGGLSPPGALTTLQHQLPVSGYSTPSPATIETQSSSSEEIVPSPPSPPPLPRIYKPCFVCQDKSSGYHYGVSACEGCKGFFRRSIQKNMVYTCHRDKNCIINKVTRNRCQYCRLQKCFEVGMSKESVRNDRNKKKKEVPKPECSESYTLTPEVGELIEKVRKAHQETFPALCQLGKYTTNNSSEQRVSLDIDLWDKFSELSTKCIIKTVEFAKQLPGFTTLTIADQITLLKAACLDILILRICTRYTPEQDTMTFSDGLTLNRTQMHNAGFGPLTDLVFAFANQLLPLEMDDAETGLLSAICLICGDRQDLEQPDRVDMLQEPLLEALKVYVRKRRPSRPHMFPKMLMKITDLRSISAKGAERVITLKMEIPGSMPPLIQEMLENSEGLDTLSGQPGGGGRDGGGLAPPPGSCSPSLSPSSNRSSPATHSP
Chain of human Peroxisome Proliferator-activated Receptor alpha (PPARa), PPARA (gene 5465) (Q07869 whole entry, looked up, the tested form may be a part): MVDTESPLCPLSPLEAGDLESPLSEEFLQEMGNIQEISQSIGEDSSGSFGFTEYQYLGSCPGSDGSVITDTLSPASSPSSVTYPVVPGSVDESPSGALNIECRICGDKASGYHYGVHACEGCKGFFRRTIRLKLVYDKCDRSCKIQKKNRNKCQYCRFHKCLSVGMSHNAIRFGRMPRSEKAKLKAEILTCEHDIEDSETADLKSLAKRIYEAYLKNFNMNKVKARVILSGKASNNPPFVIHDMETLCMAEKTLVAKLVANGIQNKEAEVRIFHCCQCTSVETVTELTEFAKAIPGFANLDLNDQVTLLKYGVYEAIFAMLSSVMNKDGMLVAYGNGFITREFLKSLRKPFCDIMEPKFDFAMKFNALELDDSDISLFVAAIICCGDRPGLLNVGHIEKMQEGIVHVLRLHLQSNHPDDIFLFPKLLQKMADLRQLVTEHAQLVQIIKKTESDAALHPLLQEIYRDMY
Chain of human Retinoic Acid Receptor beta (RARb), RARB (gene 5915) (P10826 whole entry, looked up, the tested form may be a part): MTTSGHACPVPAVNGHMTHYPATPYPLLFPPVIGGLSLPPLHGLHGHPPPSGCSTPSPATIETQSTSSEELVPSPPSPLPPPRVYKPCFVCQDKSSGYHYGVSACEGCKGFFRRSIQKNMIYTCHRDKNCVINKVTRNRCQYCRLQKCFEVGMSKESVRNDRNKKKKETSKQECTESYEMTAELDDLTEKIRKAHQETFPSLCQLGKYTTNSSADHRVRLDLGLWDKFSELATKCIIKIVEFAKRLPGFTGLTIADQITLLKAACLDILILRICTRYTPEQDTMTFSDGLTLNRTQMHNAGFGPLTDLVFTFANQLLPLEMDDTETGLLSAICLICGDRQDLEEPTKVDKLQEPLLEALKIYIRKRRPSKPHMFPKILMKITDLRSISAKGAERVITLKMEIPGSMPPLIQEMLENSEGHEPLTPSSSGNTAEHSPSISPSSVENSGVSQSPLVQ
Chain of human Peroxisome Proliferator-activated Receptor delta (PPARd), PPARD (gene 5467) (Q03181 whole entry, looked up, the tested form may be a part): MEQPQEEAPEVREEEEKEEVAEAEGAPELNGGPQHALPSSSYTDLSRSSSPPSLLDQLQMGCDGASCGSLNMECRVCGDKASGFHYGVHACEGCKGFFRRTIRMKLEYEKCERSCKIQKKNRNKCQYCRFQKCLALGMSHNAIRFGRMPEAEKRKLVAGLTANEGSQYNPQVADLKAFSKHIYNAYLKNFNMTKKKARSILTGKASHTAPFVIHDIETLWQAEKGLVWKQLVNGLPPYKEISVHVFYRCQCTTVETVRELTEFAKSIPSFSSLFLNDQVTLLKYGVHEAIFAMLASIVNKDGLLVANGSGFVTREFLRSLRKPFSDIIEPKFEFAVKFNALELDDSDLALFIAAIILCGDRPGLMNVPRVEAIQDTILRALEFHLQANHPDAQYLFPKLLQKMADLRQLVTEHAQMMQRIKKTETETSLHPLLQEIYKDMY
Chain of Peroxisome proliferator-activated receptor gamma (Homo sapiens) (P37231 whole entry, looked up, the tested form may be a part): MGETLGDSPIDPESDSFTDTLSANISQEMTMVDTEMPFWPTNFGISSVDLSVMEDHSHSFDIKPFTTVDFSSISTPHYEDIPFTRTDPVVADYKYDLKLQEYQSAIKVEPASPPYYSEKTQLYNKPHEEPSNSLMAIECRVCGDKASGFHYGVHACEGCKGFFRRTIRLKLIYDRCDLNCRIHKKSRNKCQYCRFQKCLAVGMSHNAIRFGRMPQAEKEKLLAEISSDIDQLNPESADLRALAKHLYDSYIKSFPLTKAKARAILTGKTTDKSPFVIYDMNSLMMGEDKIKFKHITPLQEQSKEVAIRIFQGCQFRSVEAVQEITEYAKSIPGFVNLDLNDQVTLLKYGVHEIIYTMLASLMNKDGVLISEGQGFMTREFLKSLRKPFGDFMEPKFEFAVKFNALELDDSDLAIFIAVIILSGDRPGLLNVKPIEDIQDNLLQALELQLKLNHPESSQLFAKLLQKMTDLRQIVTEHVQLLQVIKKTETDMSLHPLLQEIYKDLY

Sc1ccccc1
inactive: [1] | [2] | [3] | [4] | [5]

Clc1ccc(C(c2ccccc2Cl)C(Cl)(Cl)Cl)cc1 (stereo not drawn)
active: [1] 20.3 µM | [4] 21.7 µM | [5] 7.61 µM
inactive: [2] | [3] | [6] | [7]

ClC(Cl)=C(c1ccc(Cl)cc1)c1ccc(Cl)cc1
active: [1] 31.2 µM | [2] 26.2 µM | [4] 34 µM
inactive: [2] | [3] | [6] | [7]

Cc1cc(-c2ccc(N)c(C)c2)ccc1N
active: [6] 100 µM
inactive: [1] | [2] | [4] | [8] | [9] | [5] | [6]

CC(c1ccc(O)cc1)(c1ccc(O)cc1)c1ccc(O)cc1
inactive: [3] | [4] | [6]
active: [1] 31.4 µM | [5] 28 µM | [10] 2.93 µM

O=C(NC(=O)c1cc(F)c(F)cc1Cl)Nc1cc(F)ccc1N1CCC(C(=O)O)CC1
active: [6] 0.954 µM
not listed: [3] | [8] | [9]
inactive: all other assays above

N#Cc1ccc(N(CC(N)=O)CC(F)(F)F)cc1C(F)(F)F
inactive: [1] | [4] | [8] | [5] | [6] | [10]

C=CC(=O)NCNC(=O)C=C
inactive: [1] | [2] | [4] | [5] | [6] | [7]

C[C@]12CCC(=O)C=C1CC[C@@H]1[C@@H]2CC[C@]2(C)C(=O)CC[C@@H]12
not listed: [2] | [7] | [10]
inactive: all other assays above

Cc1ccccc1CO[C@@H]1C[C@@]2(C(C)C)CC[C@]1(C)O2
active: [6] 32.3 µM | [10] 5.24 µM
not listed: [2] | [7]
inactive: all other assays above

CO/C=C(/C(=O)OC)c1ccccc1COc1cccc(C(F)(F)F)n1
inactive: [4]
active: [1] 16.5 µM | [5] 1.82 µM | [6] 5.74 µM

CCC(C)(CC)c1cc(NC(=O)c2c(OC)cccc2OC)on1
active: [10] 0.692 µM
inactive: [1] | [3] | [4] | [5] | [6]

c1cc2ccc3cccc4ccc(c1)c2c34
not listed: [2] | [7]
inactive: all other assays above

C1CC2OC2CC1C1CO1 (stereo not drawn)
inactive: [1] | [4] | [5]

CCC(=O)O[C@H]1CC[C@H]2[C@@H]3CCC4=CC(=O)CC[C@]4(C)[C@H]3CC[C@]12C
inactive: [3] | [8] | [9] | [6]
active: [1] 36 µM | [4] 35.8 µM | [5] 23 µM

C=CC(N)=O
not listed: [2] | [3] | [6]
inactive: all other assays above

CCC(C)(c1ccc(O)cc1)c1ccc(O)cc1
active: [5] 26.8 µM | [6] 46.1 µM
inactive: [1] | [2] | [4] | [6] | [7]

CC(C)C(=O)OCC(C)(C)C(OC(=O)C(C)C)C(C)C (stereo not drawn)
active: [5] 31.6 µM | [10] 0.483 µM
inactive: [1] | [2] | [4]

CC1=C2C[C@H]3[C@@H](CC=C4C[C@@H](O)CC[C@@]43C)[C@@H]2CC[C@]12O[C@@H]1C[C@H](C)CN[C@H]1[C@H]2C
inactive: [1] | [3] | [4] | [9] | [5]

CCSC(=O)N(CC)C1CCCCC1
inactive: [1] | [4] | [5] | [6]

CCOC(=O)C(O)(c1ccc(Cl)cc1)c1ccc(Cl)cc1
active: [1] 34.6 µM | [4] 37.9 µM | [5] 30.1 µM | [6] 11.1 µM
inactive: [3]

O=S(=O)(O)C(F)(F)C(F)(F)C(F)(F)C(F)(F)C(F)(F)C(F)(F)F
active: [6] 32.5 µM and 79.5 µM and 61.7 µM
not listed: [2] | [8] | [9]
inactive: all other assays above

CC(C)(O)C(=O)Nc1ccc([N+](=O)[O-])c(C(F)(F)F)c1
inactive: [1] | [2] | [4] | [5] | [7]

Cc1cccc(C)c1N
inactive: [1] | [4] | [5]

Cc1cccc([N+](=O)[O-])c1
inactive: [1] | [4] | [8] | [5]

CCCN(CCC)N=O
inactive: [1] | [4] | [5]

CN(C)c1nc(=O)n(C2CCCCC2)c(=O)n1C
inactive: [1] | [4] | [5] | [6]

C[C@]12CCC(=O)C=C1CC[C@@H]1[C@@H]2CC[C@@]2(C)[C@H]1CC[C@]2(C)O
inactive: [1] | [3] | [4] | [6] | [7]
active: [5] 28.8 µM

Oc1ccc(C(c2ccc(O)cc2)(C(F)(F)F)C(F)(F)F)cc1
inactive: [3] | [6] | [7]
active: [1] 34.8 µM | [4] 38.3 µM | [5] 12.8 µM | [10] 6 µM [middle of 4 runs]

CCOP(=S)(OCC)SCSC(C)(C)C
active: [5] 29.3 µM
inactive: [1] | [3] | [4] | [6]

Clc1ccc(C(Cl)(Cl)Cl)cc1
inactive: [1] | [2] | [4] | [5] | [6]

Nc1ccc(-c2ccc(N)cc2)cc1
not listed: [2] | [3] | [9]
inactive: all other assays above

ClC1=C(Cl)[C@]2(Cl)[C@@H]3[C@@H]4C[C@@H]([C@H]5O[C@@H]45)[C@@H]3[C@@]1(Cl)C2(Cl)Cl
active: [9] 0.855 µM | [5] 14.5 µM
not listed: [2] | [10]
inactive: all other assays above

CCOCCOC(C)=O
inactive: [1] | [3] | [4] | [5] | [6]

OCC(O)CO
active: [2] 36.7 µM | [6] 50 µM
inactive: [3] | [8] | [9] | [6]

ClC1=C(Cl)[C@]2(Cl)[C@@H]3[C@@H](Cl)[C@H]4O[C@H]4[C@@H]3C1(Cl)C2(Cl)Cl
active: [5] 11.2 µM
inactive: [1] | [3] | [4] | [9]

O=C(N[C@H]1CN2CCC1CC2)c1cc2ccoc2cn1
inactive: [1] | [2] | [4] | [5] | [10]
